Results filed as inconclusive are left out. Active and inactive are the calls of the source. How the source made its calls: active means hit-call score of the fitted dose curve at least 0.9, where 1 is the maximum; inconclusive means response in the unintended direction; inactive means score below 0.9.

The values that follow come from PubChem BioAssay (EPA / NIEHS).

For this experiment, the target named is Peroxisome proliferator-activated receptor gamma (Homo sapiens) (UniProt P37231). Description: ATG_PPARg_TRANS: Attagene TRANS-FACTORIAL HepG2 Assay for human Peroxisome Proliferator-activated Receptor-gamma (PPARg) (AID 2283007). As to the method: ATG_TRANS is a cell-based, multiplexed-readout assay that uses HepG2, a human liver cell line, with measurements taken at 24 hours after chemical dosing in a 24-well plate.ATG_PPARg_TRANS is one of 30 assay component(s) measured or calculated from the ATG_TRANS assay. It is designed to make measurements of mRNA induction, a form of inducible reporter, as detected with fluorescence intensity signals by Reverse transcription polymerase chain reaction (RT-PCR) and Capillary electrophoresis technology.Data from the assay component ATG_PPARg_TRANS was analyzed into 1 assay endpoint. This assay endpoint, ATG_PPARg_TRANS, was analyzed in the positive analysis fitting direction relative to DMSO as the negative control and baseline of activity. Using a type of inducible reporter, measures of mRNA for gain-of-signal activity can be used to understand the reporter gene at the transcription factor-level as they relate to the gene PPARG. Furthermore, this assay endpoint can be referred to as a primary readout, because this assay has produced multiple assay endpoints where this one serves a reporter gene function. To generalize the intended target to other relatable targets, this assay endpoint is annotated to the nuclear receptor intended target family, where the subfamily is non-steroidal.
Sequence of Peroxisome proliferator-activated receptor gamma (Homo sapiens) (P37231 whole entry, looked up): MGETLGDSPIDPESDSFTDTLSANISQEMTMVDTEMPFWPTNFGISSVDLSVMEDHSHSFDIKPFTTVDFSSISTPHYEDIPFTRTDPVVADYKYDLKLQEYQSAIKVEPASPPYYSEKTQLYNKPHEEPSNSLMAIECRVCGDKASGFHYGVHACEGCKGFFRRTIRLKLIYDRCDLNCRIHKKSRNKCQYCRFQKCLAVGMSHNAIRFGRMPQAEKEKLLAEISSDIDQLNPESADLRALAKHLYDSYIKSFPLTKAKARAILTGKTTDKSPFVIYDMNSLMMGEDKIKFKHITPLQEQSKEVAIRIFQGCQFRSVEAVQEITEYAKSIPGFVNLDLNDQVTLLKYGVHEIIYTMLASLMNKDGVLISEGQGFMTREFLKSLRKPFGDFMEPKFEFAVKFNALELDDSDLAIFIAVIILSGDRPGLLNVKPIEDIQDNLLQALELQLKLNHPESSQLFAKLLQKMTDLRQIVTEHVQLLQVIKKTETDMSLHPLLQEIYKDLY
Human liver HepG2 cells are transiently transfected with multiple reporter transcription units (MRTUs) in 6-well plates using FuGene 6 reagent (Roche; 3 ml FuGene/1 mg DNA). The MRTU constructs are regulated by a cis-regulating element (promoter). […] A major difference between the CIS and TRANS system is that in CIS activities of endogenous TFs are measured, whereas the TRANS assay evaluates changes in activities of exogenous, chimeric NR-Gal4 proteins. […] At the end of 24 hour incubation, total RNA was isolated using TriZol reagent (Invitrogen). The isolated RNA is then reverse-transcribed using oligo(dT) primer and Mo-MLV reverse transcriptase (Invitrogen) with DNAse I (Ambion) treatment for 30 min. The one-tenth of the produced cDNA was amplified by PCR using Taq DNA polymerase (Invitrogen) and two reporter sequence-specific primers. The PCR products were fluorescently labeled by primer extension with 6-arboxyfluorescein (6-FAM) 5'-labeled reporter sequence-specific primer (2 min at 95 C, 20 s at 68 C and 10 min at 72 C) and these products were digested with 5U of HpaI (New England Biolabs) for 2h at 37 C. The fragments were purified using Qiaquick PCR columns (Qiagen), analyzed on an ABI 3130xL genetic analyzer (Applied Biosystems) with peak positions identified by using a set of X-rhodamine (ROX)-labeled MapMarker1000 molecular weight standards (BioVentures). The raw capillary electrophoresis data was processed using Attagraph software (Attagene).
One may read the AC50 as the midpoint of the concentration-response curve, whichever way the signal moves. As to `O=C(O)c1snc(Cl)c1Cl`, the AC50 was 25.3 µM (active).
In the case of `CCOC(=O)c1ccccc1OC`, the compound was called inactive.
Consider `C=C(C)C(=O)O[C@H]1C[C@@H]2CC[C@@]1(C)C2(C)C`, for which the call was inactive.
As for `Cc1ccc(S)cc1`, the AC50 was 22.8 µM (active).
`O=C(O)Cc1cccc2ccccc12`: the AC50 was 69 µM (active).
In the case of `CCc1c(C)cc(N)c(CC)c1N`, the compound was classed as inactive.
In the case of `CC(=O)/C=C/C1=C(C)CCCC1(C)C`, the AC50 was 21.1 µM (active).
With `C=CC(=O)OCC(O)COc1ccccc1` (stereo not given), the AC50 was 3.66 µM (active).
Regarding `O=C(O)c1cn(C2CC2)c2cc(N3CCNCC3)c(F)cc2c1=O`, the compound was called inactive.
On to `Cc1c(Cl)c(=O)oc2cc(O)ccc12`, for which the concentration at half-maximal activity (AC50) was 100 µM (active).
Consider `COc1cccc(OC)c1`, for which the call was inactive.
Take `CCC/C=C/C=O`: the AC50 is 27.7 µM (active).
For `COc1ccc(Nc2ccccc2)c(C)c1`, the AC50 was 31.5 µM (active).
In the case of `CC(=O)O[C@H](CC(=O)[O-])C[N+](C)(C)C`, the compound was classed as inactive.
For the compound `O=Nc1ccc(Nc2ccccc2)cc1`, the AC50 is 26.6 µM (active).
Regarding `CC(CCO)CCCC(C)(C)O` (stereo not given), the result was inactive.
With `COC(=O)Cc1cccc2ccccc12`, the AC50 is 66.5 µM (active).
With `O=Cc1ccc(Cl)c([N+](=O)[O-])c1`, the AC50 was 100 µM (active).
As for `O=C(O)CCCCCCCC(=O)O`, the compound was classed as inactive.
Take `CCC(=O)OCCC(C)CCC=C(C)C` (stereo not given): the compound was called inactive.
Still for that read-out and setting: as for `NCCCCCCN`, the entry is “inactive”.
Regarding `CCCC(=O)OCCC(C)CCC=C(C)C` (stereo not given), the AC50 is 31 µM (active).
For `Cc1ccc(Nc2ccc(O)c3c2C(=O)c2ccccc2C3=O)cc1`, the outcome was inactive.
For `CCCCCCCCCCCCCCCC(=O)O`, the call was inactive.
For the compound `CCCc1c(OCCCOc2ccc(OCC(=O)O)cc2)ccc(C(C)=O)c1O`, the AC50 was 0.195 µM (active).
`CO[Si](C)(OC)c1ccccc1`: the result was inactive.
Take `Clc1nc(C(Cl)(Cl)Cl)c(Cl)c(Cl)c1Cl`: the AC50 is 1.45 µM (active).
Take `O=C(OCc1ccccc1)C(=O)OCc1ccccc1`: the compound was classed as inactive.
Still for that read-out and setting: the result for `CC(C)(CO)[N+](=O)[O-]` reads “inactive”.
In the case of `CCCCCC(CO)CCC` (stereo not given), the compound was classed as inactive.
Take `OCCCCCO`: the compound was classed as inactive.
Still for that read-out and setting: the result for `Cc1ccc(C(C)C)cc1O` reads “inactive”; that for `COc1cc(C)cc(O)c1`, “inactive”.
As for `O=[N+]([O-])c1ccc(Nc2ccc(Nc3ccccc3)c(S(=O)(=O)O)c2)c([N+](=O)[O-])c1`, the AC50 was 17.9 µM (active).
Take `NCCNCCN`: the call was inactive.
For the compound `CC(CN1c2ccccc2Sc2ccccc21)N(C)C` (stereo not given), the AC50 was 47.8 µM (active).
Consider `Cc1cccc(C)c1C`, for which the compound was classed as inactive.
On to `CCCc1ccccc1O`, for which the result was inactive.
Take `CC1=CCC2C(C1)C2(C)C` (stereo not given): the result was inactive.
As to `CC1COc2ccccc2N1C(=O)C(Cl)Cl` (stereo not given), the result was inactive.
